The structures appear in SMILES notation. Values joined by “and” are separate entries in the source; they are usually repeats but may differ in a detail not shown here. Equal entries are not always repeated. Results filed as inconclusive are left out. More than one record can exist for a structure, and the calls need not agree. Unmarked numbers belong to inactive results. Active and inactive are the calls of the source. Calls come from the whole dose curve; as a rule, active = well fitted inhibition curve with a large enough effect; inconclusive = small, poorly fitted or top-dose-only effect; inactive = no such curve, though single readings can be large or run the other way.

In this test the target is Cruzipain (Trypanosoma cruzi) (UniProt P25779). The experiment in a line: Confirmation qHTS Assay for Inhibitors of Cruzain.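 For activity change, negative = inhibition: plate controls were uninhibited enzyme control for no effect and buffer wells lacking enzyme for full effect.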 Note: nearly all actives have a fitted effect of over 40% in size. The settings on record: purified cruzain, Z-FR-AMC fluorescence, 0.01% Triton. Put shortly:
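Reaction progress from the 60 s rise in AMC fluorescence (ex 360, em 450 nm) after adding 2 uM Z-FR-AMC. Before this, 1.5 nM cruzain sat 15 min at room temperature with compound in pH 5.5 acetate buffer with 5 mM DTT and 0.01% Triton X-100.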
A general note: Quantitative high-throughput screening tests each substance at several concentrations.
Potency is the fitted concentration of half-maximal effect.

Cruzipain (Trypanosoma cruzi), sequence (P25779 123-467 limits assumed): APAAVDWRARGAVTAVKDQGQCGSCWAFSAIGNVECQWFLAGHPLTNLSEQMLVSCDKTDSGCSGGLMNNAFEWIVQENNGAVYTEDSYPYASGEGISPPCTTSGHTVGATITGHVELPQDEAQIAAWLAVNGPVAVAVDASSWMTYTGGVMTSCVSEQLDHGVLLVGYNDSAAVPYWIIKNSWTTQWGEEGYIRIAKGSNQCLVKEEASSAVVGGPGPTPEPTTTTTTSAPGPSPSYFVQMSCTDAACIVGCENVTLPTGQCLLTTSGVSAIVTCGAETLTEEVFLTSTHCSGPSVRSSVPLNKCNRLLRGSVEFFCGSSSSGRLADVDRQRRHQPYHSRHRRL

In the case of `CSc1nc(N(CCO)CCO)c2sc3nc(-c4ccco4)c4c(c3c2n1)CCC4`, the Potency was 11.2 µM (active).

For `CC(C)(C)c1ccc(-c2nc(SCC(=O)Nc3ccc(Cl)cc3)[nH]c(=O)c2C#N)cc1`, the Potency is 12.6 µM (active).

For the compound `COc1cc(OC)c(-c2nn3c(-c4cc(C)[nH]n4)nnc3s2)cc1OC`, the activity change, negative = inhibition is -21.4%.

On to `O=C(Nc1ccccc1)c1ccc2nc(-c3ccco3)c(-c3ccco3)nc2c1`, for which the Potency is 7.94 µM (active). In the case of `CC(C)(C)OC(=O)Cc1nnc(C(C(=O)OCc2ccccc2)c2ccccc2)s1` (stereo not given), the activity change, negative = inhibition was -12.2%. The same measure, in the same setting: in the case of `c1ccc(CNCc2nnc(-c3cc4ccccc4[nH]3)s2)cc1` it was -7.37%.

As for `N#Cc1c(N2CCOCC2)nc(-c2ccco2)c2c1CCCC2`, the Potency was 3.98 µM (active). Still for that read-out and setting: to `O=C(OCN1C(=O)c2ccccc2C1=O)/C(=C\c1ccco1)NC(=O)c1ccccc1` belongs 1.12 µM (active); to `CSCC[C@H](NC(=O)COc1ccc(Cl)cc1Cl)c1nc2ccccc2[nH]1`, 2.82 µM (active); to `CC[C@@H](C)[C@H](NC(=O)OC(C)(C)C)c1nnc(S(=O)(=O)Cc2cc(C)ccc2C)o1`, 14.1 µM (active). Regarding `NC(=S)n1[nH]c(-c2ccc([N+](=O)[O-])cc2)c(N=Nc2ccc(O)cc2)c1=O`, the activity change, negative = inhibition was -8%. Regarding `N#Cc1nc(Nc2cccc([N+](=O)[O-])c2)nc(NC2CCCC2)n1`, the Potency was 0.0631 µM (active). With `CC(C)(C)OC(=O)CC(=O)NNC(=O)c1nc2ccccc2[nH]1`, the activity change, negative = inhibition is 3.76%. The same measure, in the same setting: to `COc1cc(-c2nn3c(-c4cc(-c5ccccc5)n[nH]4)nnc3s2)cc(OC)c1OC` belongs -7.01%. As for `O=C(CNC(=O)C1CCCCC1)OC(C(=O)c1ccccc1)c1ccccc1` (stereo not given), the Potency is 1.26 µM (active). In the case of `COc1ccc(OCCCn2c(CCNC(=O)C3CCCCC3)nc3ccccc32)cc1`, the Potency was 1.41 µM (active). Consider `O=C(CNC(=O)c1ccccc1)OC(C(=O)Nc1cc(C(F)(F)F)ccc1Cl)c1ccccc1` (stereo not given), for which the Potency is 5.01 µM (active); the activity change, negative = inhibition is -10.9% and -27.8%. As for `N#Cc1nc(NCCCO)nc(Nc2ccccc2)n1`, the Potency was 2.24 µM (active). The same measure, in the same setting: to `O=C(NCCc1nc2ccccc2n1CCCOc1cccc2ccccc12)C1CCCCC1` belongs 2.24 µM (active). Consider `Cc1csc(N/N=C/c2ccc(O)c([N+](=O)[O-])c2)n1`, for which the activity change, negative = inhibition was -63.9%. Consider `Cn1c(C(=O)NCCN2CCCCCC2)cc2c(=O)n(C)c3ccccc3c21`, for which the Potency is 25.1 µM (active). On the same count and under the same terms, to `O=c1cc(-c2cccc(Br)c2)nc(-c2ccccc2F)o1` belongs 11.2 µM (active); to `O=C(CNC(=O)C1CCCCC1)OCC(=O)c1ccccc1`, 6.31 µM (active). On the same count and under the same terms, in the case of `O=C(COC(=O)CCSc1ccccc1Cl)Nc1ccc(F)cc1F` it was 14.1 µM (active). As for `Cc1ccc(COc2ccc3oc(-c4ccccc4)c(C(=O)O)c3c2)cc1`, the activity change, negative = inhibition is -34.5%. Consider `CC(C)(C)c1ccc(Nc2nc(C#N)nc(NC3CCCC3)n2)cc1`, for which the Potency was 3.55 µM (active). `O=C(CNC(=O)c1ccccc1)OCC(=O)c1ccc2ccccc2c1`: the Potency was 15.8 µM (active). Turning to `COc1cccc(C(=O)NC2CCN(C#N)CC2)c1`, the activity change, negative = inhibition was -6.95%.

`CN1CCN(c2ncc3ncc(=O)n(-c4ccccc4)c3n2)CC1`: the activity change, negative = inhibition was -20%. With `COc1cc(NC(=O)C(OC(=O)CNC(=O)c2ccccc2)c2ccccc2)cc(OC)c1` (stereo not given), the Potency is 25.1 µM (active). For `Cc1ccc(OCCCn2c(CCNC(=O)C3CCCCC3)nc3ccccc32)cc1`, the Potency was 0.794 µM (active). The same measure, in the same setting: in the case of `Cc1cc(OCCCn2c(CCNC(=O)C3CCCCC3)nc3ccccc32)ccc1Cl` it was 1.12 µM (active). With `O=C(CNC(=O)c1ccc([N+](=O)[O-])cc1)OC(C(=O)Nc1cc(C(F)(F)F)ccc1Cl)c1ccccc1` (stereo not given), the Potency is 12.6 µM (active). As for `Cc1cccc(C)c1OCCn1c(CCNC(=O)C2CCCCC2)nc2ccccc21`, the Potency is 1.12 µM (active).

On to `O=C(Cn1cc(CNC(=O)C2CCCCC2)nn1)Nc1cc(C(F)(F)F)ccc1Cl`, for which the activity change, negative = inhibition was 0.597%. Same read-out and setting: in the case of `Cc1ccc(SCCC(=O)OCC(=O)Nc2ncc(Cl)cc2Cl)cc1` it was -19.6%. Regarding `CCN(CC)c1nc(C#N)nc(N2CCOCC2)n1`, the Potency is 8.91 µM (active). Same read-out and setting: to `O=C(NCCc1nc2ccccc2n1CCCOc1ccccc1Cl)C1CCCCC1` belongs 1.58 µM (active). Regarding `CCCCNC(=O)Cn1c(SCc2ccccc2C)nc2ccncc21`, the activity change, negative = inhibition is -24.9%.

(Values after PubChem BioAssay AID2158 (National Center for Advancing Translational Sciences (NCATS), 2009).)
